Among the test systems are SK-MEL-2 melanoma; EKVX NSCLC; SN12C renal; UO-31 renal; TK-10 renal; ACHN renal; A498 renal; CCRF-CEM leukemia; MOLT-4 leukemia; SR leukemia; RPMI-8226 leukemia; OVCAR-8 ovarian; OVCAR-5 ovarian; OVCAR-4 ovarian; SK-OV-3 ovarian; IGROV1 ovarian; OVCAR-3 ovarian; HS 578T breast; NCI/ADR-RES ovarian; CAKI-1 renal.
Holding throughout (assay): NCI-60 one-dose screen, 48 h (100 = growth as untreated, 0 = no growth, -100 = all killed)
What all share (conditions): 10 µM unless noted

The structures appear in SMILES notation. Compounds without any hit were thinned out: in the full panel of roughly 83,000, 20% have a hit.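 Percent growth is the endpoint: 0 to 100 indicates growth inhibition (40 means 60% inhibition), 0 means no net growth, and negative values indicate cell death.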 Unmarked numbers belong to inactive results. Calls of active or inactive are those of the source. How the source made its calls: active means growth percent below 10; inactive means the rest.

The source of these data is PubChem BioAssay (NCI).

With `CCN1CCN(c2nc(NCCNc3ccnc4cc(Cl)ccc34)c3ccccc3n2)CC1`, the growth was -71.4% (active) in the experiment on SK-MEL-2 melanoma; 53.3% with EKVX NSCLC; -5.71% (active) in the experiment on SN12C renal; -75.2% (active) in the experiment on UO-31 renal; -19.4% (active) in the experiment with TK-10 renal; -25.7% (active) with ACHN renal. In addition, the growth in the experiment on A498 renal was 77.1%; with CCRF-CEM leukemia, -12.8% (active); in the experiment with MOLT-4 leukemia it was 6.3% (active); in the experiment on SR leukemia it was -25.5% (active); in the experiment on RPMI-8226 leukemia, -25.4% (active); in the experiment on OVCAR-8 ovarian, 2.98% (active). Also, the growth is 53.7% with OVCAR-5 ovarian; 33.7% with OVCAR-4 ovarian; 51.8% in the experiment on SK-OV-3 ovarian; 28.6% in the experiment with IGROV1 ovarian; 8.7% (active) in the experiment with OVCAR-3 ovarian; 49.8% in the experiment with HS 578T breast. Further, the growth with NCI/ADR-RES ovarian is 70.3%.
Consider `O=[N+]([O-])c1ccc2c(c1)Cc1cc(F)ccc1-2`, for which the growth was 126% in the experiment on SK-MEL-2 melanoma; 68.7% in the experiment with EKVX NSCLC; 99% in the experiment with SN12C renal; 88.8% with UO-31 renal; 96.8% in the experiment with TK-10 renal; 103% in the experiment with ACHN renal. Besides, the growth in the experiment on CAKI-1 renal was 96.4%; with CCRF-CEM leukemia, 81.9%; with MOLT-4 leukemia, 94.1%; in the experiment on SR leukemia, 103%; with RPMI-8226 leukemia it was 89.3%; with OVCAR-8 ovarian, 103%. Also, the growth with OVCAR-5 ovarian was 96.6%; in the experiment on OVCAR-4 ovarian it was 91.7%; in the experiment on SK-OV-3 ovarian, 99.1%; in the experiment on OVCAR-3 ovarian, 113%; with HS 578T breast, 95.6%; in the experiment on NCI/ADR-RES ovarian, 106%.
`O=C(/C=C/c1ccc(C(F)(F)F)cc1)Nc1ccc(C=C2c3ccccc3C(=O)c3ccccc32)cc1`: the growth in the experiment with SK-MEL-2 melanoma was 25.5%; in the experiment with EKVX NSCLC it was 53.6%; with SN12C renal, 89.6%; with UO-31 renal, 72.6%; in the experiment on TK-10 renal it was 70.2%; in the experiment on ACHN renal, 74.8%. Moreover, the growth in the experiment on CAKI-1 renal was 56.2%; in the experiment with CCRF-CEM leukemia it was 32.6%; in the experiment with MOLT-4 leukemia it was 47.5%; with SR leukemia it was 18.6%; in the experiment on RPMI-8226 leukemia, 10.4%; in the experiment with OVCAR-8 ovarian, 55.7%. For the same compound, the growth with OVCAR-5 ovarian was 84.2%; in the experiment with OVCAR-4 ovarian it was 47.5%; in the experiment on SK-OV-3 ovarian, 77.9%; in the experiment on IGROV1 ovarian it was 111%; with OVCAR-3 ovarian, 44.1%; with NCI/ADR-RES ovarian, 60%.
`COc1ccc(/C=C2\Oc3cc(OCCCCN4CCCC4)ccc3C2=O)cc1`: the growth was 98.9% with SK-MEL-2 melanoma; 91.5% in the experiment with EKVX NSCLC; 90.3% in the experiment with SN12C renal; 68% in the experiment with UO-31 renal; 98.1% in the experiment on TK-10 renal; 95.5% in the experiment with ACHN renal. Moreover, the growth in the experiment with CAKI-1 renal was 95%; in the experiment on CCRF-CEM leukemia, 13.8%; in the experiment with MOLT-4 leukemia, 42.7%; in the experiment with SR leukemia, -25.3% (active); in the experiment on RPMI-8226 leukemia, 80.7%; with OVCAR-8 ovarian it was 91.1%. For the same compound, the growth with OVCAR-5 ovarian is 93.4%; with OVCAR-4 ovarian it was 92.3%; in the experiment with SK-OV-3 ovarian, 113%; in the experiment with OVCAR-3 ovarian, 94.3%; with HS 578T breast, 90.9%; in the experiment on NCI/ADR-RES ovarian it was 95.1%.
Turning to `COc1ccc(SC2c3ccc(C)cc3Oc3nc(N)c(C#N)c(N)c32)cc1` (stereo unspecified), the growth in the experiment on SK-MEL-2 melanoma is -59.8% (active); in the experiment with EKVX NSCLC it was -10.8% (active); in the experiment with SN12C renal it was -94.3% (active); with UO-31 renal, -95.9% (active); in the experiment with TK-10 renal, -97.9% (active); with ACHN renal, -98.1% (active). Moreover, the growth is 28.7% with A498 renal; -33.5% (active) in the experiment on CCRF-CEM leukemia; -24.7% (active) in the experiment on MOLT-4 leukemia; -28% (active) in the experiment on SR leukemia; -34.2% (active) in the experiment on RPMI-8226 leukemia; -89.1% (active) in the experiment on OVCAR-8 ovarian. In addition, the growth with OVCAR-5 ovarian was 5.64% (active); in the experiment with OVCAR-4 ovarian it was -93.5% (active); in the experiment with SK-OV-3 ovarian, 44.9%; in the experiment with IGROV1 ovarian, -82.8% (active); in the experiment with OVCAR-3 ovarian, -93.7% (active); in the experiment on HS 578T breast, 3.13% (active). Moreover, the growth in the experiment with NCI/ADR-RES ovarian was 1.24% (active).
Take `O=C(COc1ccc(/C=C2\COc3ccccc3C2=O)cc1)Nc1nccs1`: the growth was 72.8% in the experiment with SK-MEL-2 melanoma; 102% in the experiment with EKVX NSCLC; 114% with SN12C renal; 73.2% with UO-31 renal; 88.7% in the experiment on TK-10 renal; 94.1% with ACHN renal. In addition, the growth is 103% in the experiment on CAKI-1 renal; 7.16% (active) in the experiment on CCRF-CEM leukemia; 22.5% in the experiment with MOLT-4 leukemia; -2.82% (active) in the experiment on SR leukemia; -0.182% (active) in the experiment with RPMI-8226 leukemia; 85% in the experiment on OVCAR-8 ovarian. Moreover, the growth in the experiment on OVCAR-5 ovarian is 93%; with OVCAR-4 ovarian it was 92.9%; in the experiment on IGROV1 ovarian, 3.63% (active); in the experiment on OVCAR-3 ovarian it was 95.8%; in the experiment with HS 578T breast, -38.3% (active); with NCI/ADR-RES ovarian it was 86.1%.
In the case of `O=C(O)c1ccc(N=CC(=O)c2ccc(-c3ccccc3)cc2)cc1`, the growth in the experiment with SK-MEL-2 melanoma is 108%; with EKVX NSCLC it was 99.3%; with SN12C renal it was 95.8%; in the experiment on UO-31 renal, 93.5%; in the experiment on TK-10 renal, 96.8%; in the experiment on ACHN renal, 96.2%. In addition, the growth was 102% with CAKI-1 renal; -57.9% (active) in the experiment with CCRF-CEM leukemia; 99.9% with MOLT-4 leukemia; 90.3% in the experiment with RPMI-8226 leukemia; 98.7% in the experiment on OVCAR-8 ovarian; 92.6% in the experiment with OVCAR-5 ovarian. In addition, the growth in the experiment with OVCAR-4 ovarian was 101%; in the experiment with SK-OV-3 ovarian, 110%; in the experiment with IGROV1 ovarian, 102%; in the experiment with OVCAR-3 ovarian, 119%; in the experiment on HS 578T breast, 88.9%; with NCI/ADR-RES ovarian, 94.9%.
For `CC(C)(C)c1cc(/C=N\NC(=O)/C=C/C=C/c2ccc3c(c2)OCO3)c(O)c(C(C)(C)C)c1`, the growth in the experiment on SK-MEL-2 melanoma is 89%; in the experiment with EKVX NSCLC, 75%; with SN12C renal, 87.6%; with UO-31 renal, 55.1%; in the experiment on TK-10 renal, 96%; with ACHN renal it was 75.9%. Moreover, the growth in the experiment with CAKI-1 renal is 71.9%; with CCRF-CEM leukemia it was 55.7%; in the experiment with MOLT-4 leukemia it was 74.7%; with SR leukemia it was 6.69% (active); in the experiment on RPMI-8226 leukemia, 80.6%; in the experiment on OVCAR-8 ovarian, 75.3%. Further, the growth with OVCAR-5 ovarian is 89.3%; with OVCAR-4 ovarian it was 34.8%; with SK-OV-3 ovarian, 100%; in the experiment with IGROV1 ovarian, 70.3%; in the experiment with OVCAR-3 ovarian, 75.6%; in the experiment on NCI/ADR-RES ovarian, 66.1%.
